Assay [1] in a line: qHTS assay to identify small molecule antagonists of the estrogen related receptor (ERR) signaling pathway from Tox21 library - cell viability counter screen (AID 1224834). Further: nearly all actives have a fitted effect of over 30% in size. Further: potency means the concentration at half of the fitted maximal effect. In a few lines:
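ERR cells, 2,000/well; 6 h settle at 37 C/5% CO2; pin-tool compound transfer in DMSO; 17.5 h at 37 C; CellTiter-Fluor, 30 min; fluorescence intensity.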
A general note: Quantitative high-throughput screening tests each substance at several concentrations.

Assay [2] addresses Luciferin 4-monooxygenase (Photinus pyralis) (UniProt P08659). Nature of the assay: qHTS assay to identify small molecule inhibitors of firefly luciferase (AID 1224835). Further: nearly all actives have a fitted effect of over 25% in size. Further: potency means the concentration at half of the fitted maximal effect. In a few lines: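 Quantitative HTS format; KM concentrations of both substrates. Purified P. pyralis FLuc activity quantified from luminescence images.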
Assay [3] can be described thus: qHTS assay to identify small molecule agonists of the constitutive androstane receptor (CAR) signaling pathway - cell viability counter screen (AID 1224836). Further: nearly all actives have a fitted effect of over 45% in size. The procedure, abridged:
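Fluorescence from CellTiter-Fluor indicates live cells after 23 h exposure. The human hepatoma line expresses hCAR and a CYP2B6-2.2kb reporter. Incubation medium contains 0.75 uM PK11195 (final).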

The nature of assay [4]: qHTS assay to identify small molecule antagonists of the constitutive androstane receptor (CAR) signaling pathway - cell viability counter screen (AID 1224837). Further: nearly all actives have a fitted effect of over 45% in size. In a few lines:
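Viability was measured with CellTiter-Fluor in a HepG2 line carrying stably transfected hCAR and a CYP2B6-2.2kb construct. Cells were exposed for 23 hr at 37 C to 15 compound concentrations with 50 nM CITCO as agonist.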

Assay [5] has as its target Nuclear receptor subfamily 1 group I member 3 (Homo sapiens) (UniProt Q14994). Nature of the assay: qHTS assay to identify small molecule antagonists of the constitutive androstane receptor (CAR) signaling pathway (AID 1224838).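 Further: HepG2 cells stably expressing hCAR with CYP2B6 luciferase reporter stimulated by CITCO; nearly all actives have a fitted effect of over 40% in size.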 In a few lines:
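Antagonist mode used CITCO at a final 50 nM to activate CAR in human hepatoma HepG2 cells carrying stable hCAR and a 2.2 kb CYP2B6 promoter-luciferase construct. Compounds were tested at 15 concentrations over 24 h, with luminescence as the end point.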

The target is the same in assay [6]. Nature of the assay: qHTS assay to identify small molecule agonists of the constitutive androstane receptor (CAR) signaling pathway (AID 1224839). Further: nearly all actives have a fitted effect of over 15% in size. Further: potency means the concentration at half of the fitted maximal effect. In a few lines: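 Stable hCAR/CYP2B6-2.2kb HepG2 line in DMEM with 10% FBS; compounds (15 concentrations) and 0.75 uM PK11195 final, 24 h at 37 C/5% CO2, then ONE-Glo luminescence after 30 min.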
Assay [7] can be described thus: qHTS assay to identify small molecule antagonists of the estrogen related receptor signaling pathway with the pleiotropic PPARgamma coactivator (PGC) from Tox21 10K library - cell viability counter screen (AID 1224840; active means well fitted cell-killing curve with a large enough effect in the repeat runs, not every such curve was filed as active; further: nearly all actives have a fitted effect of over 40% in size). In a few lines:
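Multiplexed viability counter screen in the PGC/ERR cell line: cells treated with DMSO-dissolved compounds for 17.5 hours at 37 C, then viability measured as CellTiter-Fluor fluorescence.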

Assay [8] deals with Thyrotropin receptor (Homo sapiens) (UniProt P16473). Nature of the assay: qHTS assay to identify small molecule agonists of the thyroid stimulating hormone receptor (TSHR) signaling pathway (AID 1224843; calls by dose curve; further: nearly all actives have a fitted effect of over 45% in size). The procedure, abridged: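 Compounds are titrated over 15 concentrations, in triplicate, onto TSHR-HEK293 cells seeded at 800/well. Plates sit 30 min at room temperature before cAMP-d2 and anti-cAMP cryptate are added; signal is read after a further hour.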
Sequence of Thyrotropin receptor (Homo sapiens) (P16473 whole entry, looked up): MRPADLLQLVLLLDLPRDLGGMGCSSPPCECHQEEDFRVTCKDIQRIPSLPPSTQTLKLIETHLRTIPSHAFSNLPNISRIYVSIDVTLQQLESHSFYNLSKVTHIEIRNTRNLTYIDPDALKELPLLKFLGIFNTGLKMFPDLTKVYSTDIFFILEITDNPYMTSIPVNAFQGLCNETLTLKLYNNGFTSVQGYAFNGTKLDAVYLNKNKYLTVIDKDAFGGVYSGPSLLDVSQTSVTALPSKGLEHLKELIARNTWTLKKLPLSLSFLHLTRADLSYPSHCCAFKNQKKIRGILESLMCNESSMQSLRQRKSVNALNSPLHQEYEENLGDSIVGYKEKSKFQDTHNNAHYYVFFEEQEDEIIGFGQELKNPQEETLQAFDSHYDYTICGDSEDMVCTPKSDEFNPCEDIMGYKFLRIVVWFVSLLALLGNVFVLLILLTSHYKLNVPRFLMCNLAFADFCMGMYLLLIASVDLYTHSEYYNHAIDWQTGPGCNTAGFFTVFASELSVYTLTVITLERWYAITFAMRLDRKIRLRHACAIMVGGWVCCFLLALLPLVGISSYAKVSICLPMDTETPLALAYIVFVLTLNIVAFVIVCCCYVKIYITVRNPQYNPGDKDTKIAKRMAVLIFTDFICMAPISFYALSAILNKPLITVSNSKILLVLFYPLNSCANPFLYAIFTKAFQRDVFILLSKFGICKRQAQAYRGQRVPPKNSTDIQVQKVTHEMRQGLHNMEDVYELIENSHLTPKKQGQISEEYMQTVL

Assay [9] can be described thus: qHTS assay to identify small molecule agonists of the hypoxia (HIF-1) signaling pathway - cell viability counter screen (AID 1224844; calls by dose curve; further: nearly all actives have a fitted effect of over 50% in size; further: potency means the concentration at half of the fitted maximal effect). In a few lines: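 Cytotoxicity was measured in parallel with the HRE-driven beta-lactamase readout: after 17 hrs of compound exposure at 37C, HRE-bla ME-180 cells received CellTiter-Glo and luminescence was recorded 30 min later.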

Assay [10] is described as follows: qHTS assay to identify small molecule agonists of H2AX (AID 1224845; active means well fitted activation curve with a large enough effect in the signal ratio in the repeat runs, not every such curve was filed as active; the % refers to the signal ratio; further: potency means the concentration at half of the fitted maximal effect). The procedure, abridged:
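Wild-type CHO-K1 cells plated overnight, then exposed 3 hr at 37C to compounds at 15 concentrations (0.76% DMSO). Lysed, then HTRF anti-pH2AX(S139)-cryptate/anti-H2AX-d2 detection after 24 hr at room temperature; emissions 665 and 620 nm.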

Assay [11] in a line: qHTS assay to identify small molecule agonists of H2AX - cell viability counter screen (AID 1224847; calls by dose curve; further: nearly all actives have a fitted effect of over 30% in size; further: potency means the concentration at half of the fitted maximal effect). In a few lines: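 Viability of CHO-K1 (wild type) cells after 3 hr compound exposure was measured by CellTiter-Glo luminescence.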
A short description of assay [12]: qHTS RealTime-Glo MT Cell Viability Assay in HepG2 cells - 24 hour (AID 1224867). Further: nearly all actives have a fitted effect of over 50% in size. Further: potency means the concentration at half of the fitted maximal effect. In a few lines:
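Tox21 10K library screened in qHTS format on HepG2 cells carrying RealTime-Glo reagents. Compounds were added after a 5 h preincubation, and the luminescent signal from continuous culture was measured repeatedly during 40 h treatment.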

A short description of assay [13]: qHTS RealTime-Glo MT Cell Viability Assay in HEK293 cells - 32 hour (AID 1224868). Further: nearly all actives have a fitted effect of over 50% in size. Further: potency means the concentration at half of the fitted maximal effect. In a few lines: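 Luminescence generated by NanoLuc from substrate produced by living HEK293 cells served as the viability signal. Each value reflects the reading at its stated time point during continuous 40 h compound exposure at 37 C.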
A short description of assay [14]: A CellTox Green Cytotoxicity Assay to monitor cytotoxicity in HEK293 cells - 0 hour (AID 1224869). Further: nearly all actives have a fitted effect of over 50% in size. In a few lines: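 Cells (HEK293, 600/well) and dye reagent are dispensed together. After 5 h at 37 C, 23 nL compound is pinned in. Plates stay at 37 C for 40 h with fluorescence read at 0h, 8h, 16h, 24h, 32h and 40h.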
The nature of assay [15]: qHTS assay to identify small molecule agonists of the hypoxia (HIF-1) signaling pathway (AID 1224846; active means well fitted activation curve with a large enough effect in the signal ratio in the repeat runs, not every such curve was filed as active; the % refers to the signal ratio). The procedure, abridged: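 Compounds from the Tox21 10K library, dissolved in DMSO, are tested for induction of a hypoxia response element–controlled beta-lactamase reporter in ME-180 cells. Exposure lasts 17 hrs at 37C after a 5 hr settling period, followed by CCF4-AM FRET substrate.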

A short description of assay [16]: qHTS RealTime-Glo MT Cell Viability Assay in HepG2 cells - 40 hour (AID 1224870). Further: nearly all actives have a fitted effect of over 50% in size. Further: potency means the concentration at half of the fitted maximal effect. In a few lines:
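HepG2 cells mixed with RealTime-Glo MT reagents (NanoLuc plus cell-permeant prosubstrate) were seeded at 600 cells/well, incubated 5 h at 37 C/5% CO2, then pinned with compounds in DMSO; nonlytic luminescence tracked viability during 40 h treatment.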

Assay [17] can be described thus: qHTS assay to identify small molecule antagonists of the estrogen related receptor signaling pathway with the pleiotropic PPARgamma coactivator (PGC) from Tox21 10K library (AID 1224841; call rule not given here; further: potency means the concentration at half of the fitted maximal effect). In a few lines: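 Steps: plate 2,000 PGC/ERR cells per well; incubate 6 h at 37 C with 5% CO2; transfer compounds from DMSO stocks by pin tool; incubate 18 h at 37 C; add One-Glo; measure luminescence 30 min later.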

Assay [18] can be described thus: qHTS assay to identify small molecule agonists of the estrogen related receptor signaling pathway with the pleiotropic PPARgamma coactivator (PGC) from Tox21 10K library (AID 1224842). Further: nearly all actives have a fitted effect of over 15% in size. The procedure, abridged:
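PGC/ERR reporter cells (NTP line) were seeded 2,000 per well, rested 6 h at 37 C/5% CO2, then pin-dosed with compounds in DMSO for 18 h at 37 C; luciferase read by One-Glo luminescence after 30 min at room temperature.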

Assay [19] is described as follows: qHTS assay to identify small molecule antagonists of the estrogen related receptor (ERR) signaling pathway from Tox21 library (AID 1224848). Further: nearly all actives have a fitted effect of over 50% in size. Further: potency means the concentration at half of the fitted maximal effect. In a few lines: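 First, 2,000 ERR cells per well were plated and held 6 h at 37 C/5% CO2. Next, compounds in DMSO were pinned in and left 18 h at 37 C. Finally, ONE-Glo was added and luminescence read after 30 min at room temperature.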

Assay [20] is described as follows: qHTS assay to identify small molecule agonists of the estrogen related receptor (ERR) signaling pathway from Tox21 library (AID 1224849; calls by dose curve; further: nearly all actives have a fitted effect of over 15% in size). Particulars: ERR reporter cell line, ONE-Glo luciferase, 18 h; at 92.4 µM (top of the series) unless noted. In a few lines: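 Cells carrying the ERR reporter were plated and allowed to settle for 6 h, exposed to library compounds for 18 h at 37 C, then lysed with ONE-Glo and luminescence measured.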

Unmarked numbers belong to inactive results. Results filed as inconclusive are left out. Activity calls are given as the source filed them. Unless noted, the call rests on the fitted dose curve; in most records, active means well fitted curve in the direction sought with a large enough effect in the repeat runs; inconclusive means weak or mixed curves; inactive means no such curve, though single readings can be large; an effect the other way counts as inactive or inconclusive.
On the % scale 0 is the no-effect control and ±100 the full control effect.

Sequence of Nuclear receptor subfamily 1 group I member 3 (Homo sapiens) (Q14994 whole entry, looked up): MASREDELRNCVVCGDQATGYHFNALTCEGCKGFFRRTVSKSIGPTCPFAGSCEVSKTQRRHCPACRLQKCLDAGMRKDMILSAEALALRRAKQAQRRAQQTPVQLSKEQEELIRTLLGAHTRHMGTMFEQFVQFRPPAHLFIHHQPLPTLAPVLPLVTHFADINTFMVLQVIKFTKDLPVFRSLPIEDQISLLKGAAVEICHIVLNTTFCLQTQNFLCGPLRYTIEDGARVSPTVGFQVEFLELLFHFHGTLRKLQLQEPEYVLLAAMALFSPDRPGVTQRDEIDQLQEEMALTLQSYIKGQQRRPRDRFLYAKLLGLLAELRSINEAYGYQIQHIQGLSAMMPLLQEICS
Sequence of Luciferin 4-monooxygenase (Photinus pyralis) (P08659 whole entry, looked up): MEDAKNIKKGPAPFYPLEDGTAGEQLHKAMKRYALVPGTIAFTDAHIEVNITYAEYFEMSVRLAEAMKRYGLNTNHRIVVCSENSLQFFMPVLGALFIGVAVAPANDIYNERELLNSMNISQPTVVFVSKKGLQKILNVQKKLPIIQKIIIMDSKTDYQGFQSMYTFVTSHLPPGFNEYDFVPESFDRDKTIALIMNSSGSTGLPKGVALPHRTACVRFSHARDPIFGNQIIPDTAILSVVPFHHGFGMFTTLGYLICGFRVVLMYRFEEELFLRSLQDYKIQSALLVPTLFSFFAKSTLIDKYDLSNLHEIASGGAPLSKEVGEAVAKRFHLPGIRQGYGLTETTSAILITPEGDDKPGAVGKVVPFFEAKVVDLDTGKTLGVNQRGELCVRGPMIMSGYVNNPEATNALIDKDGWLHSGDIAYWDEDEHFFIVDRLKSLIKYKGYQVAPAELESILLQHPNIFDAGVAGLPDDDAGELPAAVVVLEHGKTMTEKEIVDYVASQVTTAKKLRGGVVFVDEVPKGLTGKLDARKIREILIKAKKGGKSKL

As for `C=CCc1ccccc1OCC(O)CNC(C)C` (configuration not stated), the Potency result in assay [1], in [2], in [3], in assay [4], in [5] and in assay [6] was “inactive” throughout. Besides, the Potency result in assay [7], in assay [8], in assay [9], in [10], in assay [11] and in assay [12] was “inactive” each time. Further, the Potency result in assay [13] and in [14] was “inactive” throughout.

For the compound `OCCOCC#CCOCCO`, the Potency entry in assay [1], in assay [2], in assay [3], in assay [4], in [5] and in assay [6] was “inactive” in each case. Further, the Potency result in assay [7], in assay [8], in assay [9], in assay [10], in assay [11] and in [12] was “inactive” throughout. Further, the Potency entry in assay [13], in [14] and in assay [16] was “inactive” in each case. For the same compound, the call in [15] was inactive.

As for `C=Cc1ccc(S(=O)(=O)O)cc1`, the Potency entry in [1], in assay [3], in assay [7], in assay [17], in assay [18] and in [8] was “inactive” each time. Further, the Potency entry in assay [10], in [11], in assay [19], in assay [12], in assay [13] and in assay [14] was “inactive” throughout. For the same compound, the Potency entry in [16] was “inactive”. Also, the Potency in assay [2] is 20 µM (active). Besides, the outcome in assay [15] was inactive. For the same compound, the activity change, positive = activation in assay [20] was 6.91%.

`CCCCCCCCCCC(=O)O`: the Potency result in [1], in assay [3], in assay [7], in assay [8], in assay [9] and in assay [10] was “inactive” in each case. For the same compound, the Potency result in assay [12], in [13], in assay [14] and in assay [16] was “inactive” each time. Besides, the Potency in assay [2] was 57.1 µM (active). For the same compound, the compound was classed as inactive in assay [15].

As for `CN1CCCC(CC2c3ccccc3Sc3ccccc32)C1` (configuration not stated), the Potency was 26.6 µM (active) in assay [1], 23.9 µM (active) in assay [12] and 23.9 µM (active) in assay [13]. The Potency entry in [2], in [4], in assay [6], in assay [17], in assay [8] and in assay [14] was “inactive” each time. Further, in assay [20], the activity change, positive = activation was -39.8% [at 42.5 µM].

For `C[C@@H](O[C@H]1OCCN(Cc2n[nH]c(=O)[nH]2)[C@H]1c1ccc(F)cc1)c1cc(C(F)(F)F)cc(C(F)(F)F)c1`, the Potency in assay [1] was 26.6 µM (active); in [17], 29.8 µM (active); in assay [9] it was 21.3 µM (active); in assay [19], 23.7 µM (active); in [12], 21.3 µM (active); in assay [13], 16.9 µM (active). Further, the Potency result in assay [2], in assay [4], in [18] and in assay [14] was “inactive” each time. In addition, the activity change, positive = activation in assay [20] is -53.3% [at 42.5 µM].

`COc1cc(Nc2c(C#N)cnc3cc(OCCCN4CCN(C)CC4)c(OC)cc23)c(Cl)cc1Cl`: the Potency was 9.44 µM (active) in assay [1]; 7.8 µM (active) in [10]; 55.2 µM (active) in assay [11]; 8.49 µM (active) in assay [13]; 23.9 µM (active) in assay [16]. For the same compound, the Potency entry in assay [2], in [3], in [7], in [9] and in [14] was “inactive” throughout. Besides, the call in assay [15] was inactive.

Turning to `O=C1c2ccccc2C(=O)C1c1nc2ccccc2c(Br)c1O`, the Potency result in assay [1], in assay [3], in [7], in assay [8], in assay [9] and in assay [10] was “inactive” each time. Further, the Potency result in [11], in [12], in [13] and in [14] was “inactive” in each case. Besides, the Potency in assay [2] is 17.8 µM (active).

Regarding `O=c1cc(-c2ccccc2)oc2cc(O)cc(O)c12`, the Potency was 30.6 µM (active) in assay [1], 2.52 µM (active) in assay [2] and 30.6 µM (active) in [6]. For the same compound, the Potency entry in assay [5], in [9] and in [14] was “inactive” each time.

The values are drawn from PubChem BioAssay (Tox21).
